The results in this text go back to PubChem BioAssay (NCI).

The structures appear in SMILES notation. The panel holds about 83,000 compounds, 20% with a hit somewhere; the sample as a whole holds those more often.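 Percent growth is the endpoint: 0 to 100 indicates growth inhibition (40 means 60% inhibition), 0 means no net growth, and negative values indicate cell death.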 Active and inactive are the calls of the source.

The test relates to U251 CNS. The test can be described thus: NCI-60 one-dose screen, 48 h (100 = growth as untreated, 0 = no growth, -100 = all killed). As to conditions: 10 µM. The protocol:
Growth inhibition of the U251 human tumor cell line is measured as a screen for anti-cancer activity. Cells are grown in 96 well plates and exposed to the test compound for 48 hours. Compounds are tested at a single concentration, which is 10^-5 M for most compounds. The reported endpoint is percent growth (GI% or GIPRCNT), where numbers from 0 - 100% represent growth inhibition, and numbers from -100% - 0 represent cell death. For example, a value of 40 represents 60% growth inhibition. A value of 0 means no net growth occurred over the course of the experiment. A value of -40 indicates 40% of cells at the beginning of the experiment died by the end of the experiment. A value of -100 means all cells are dead at the end of the experiment.
NCI-60 Human Tumor Cell Lines Screen was performed using the standard one-dose NCI protocol, which is described in more detail at https://dtp.cancer.gov/discovery_development/nci-60/default.htm.
Compounds with GIPRCNT values below 10 were considered active. Activity score was based on GIPRCNT using the following formula: […]
Score is 0 for GIPRCNT values of 100 or above, 50 for GIPRCNT values of 0, and 100 for GIPRCNT values of -100.
For the molecule `CC[C@@]1(C(N)=O)CC2C=CC1C2` (stereo not given in full), the growth is 113% (inactive). In the case of `Cc1cc2cc3c(=O)[nH]c(=O)cc-3n(CC(O)C(O)C(O)CO)c2cc1C` (stereo not given), the growth is 104% (inactive). With `CCOC(=O)c1cc2c(n1Cc1cc(OC)cc(OC)c1)-c1oncc1CC2`, the growth was 23.5% (inactive). As for `Clc1cc(Cl)c(Cl)c(-c2nc(-c3cccnc3)cs2)c1`, the figure is 88.7% (inactive); as for `CCCCOCCOCCOCc1cc2c(cc1Br)OCO2`, 94.9% (inactive).

With `COc1cc(C2c3cc4c(cc3C(O)C(CO)C2CO)OCO4)cc(OC)c1OC` (stereo not given), the growth was 22.3% (inactive). For the molecule `Cc1ccc2nc3[nH]c(=O)[nH]c(=O)c3c(N)c2c1`, the growth was 89.1% (inactive). In the case of `O=[N+]([O-])c1ccc2c(c1)Cc1cc(I)ccc1-2`, the growth is 96% (inactive). On to `O=C(O)c1ccc(CNc2ccc(C(=O)CCl)cc2)cc1`, for which the growth was 93.8% (inactive). As for `C=CCn1c(C)nc2cc(Nc3nc(Nc4ccc5nc(C)n(CC=C)c5c4)c4ccccc4n3)ccc21`, the figure is -90.7% (active); as for `S=C(Cc1ccc(-c2ccccc2)cc1)N1CCOCC1`, 96.6% (inactive). The value for `CCN(CC)CC(O)Cc1ccc(OC)cc1` (stereo not given) was 108% (inactive). Take `CCN(CCCNC(=O)Cc1cc(=O)oc2cc(N(C)C)ccc12)CCNc1ccnc2cc(Cl)ccc12`: the growth is 58.9% (inactive). `COC(=O)[C@]12CC[C@@H](C)[C@H](C)[C@@H]1C1=CC[C@@H]3[C@@]4(C)CC(=O)[C@H](O)[C@@]5(C)COC(=C45)C[C@@]3(C)[C@]1(C)CC2`: the growth is -88.7% (active). For the molecule `Fc1ccc2[nH]c3c(NCCCN4CCOCC4)ncnc3c2c1`, the growth was 41.1% (inactive).

As to `Cc1cc(=O)oc2cc(OCc3cn(CC(O)CO)nn3)ccc12` (stereo not given), the growth is 100% (inactive). As for `FC(F)(F)c1ccc(-c2cnc(Cl)nc2NC2CCCCCC2)cc1`, the figure is 5.17% (active); as for `COc1ccc(-n2nnc3c(sc4ccccc43)c2=O)cc1`, 18.9% (inactive); as for `C[N+]1=C(/C=C/c2ccc(I)cc2)C(C)(C)c2ccccc21`, 40.6% (inactive).

As for `N#C/C(=C\N1C(=O)/C(=C/c2cccc([N+](=O)[O-])c2)SC1=S)c1nc2ccccc2s1`, the growth was 69% (inactive). The value for `COc1cc2ccnc(C=O)c2cc1OC` was 91% (inactive). The value for `Fc1cc(-c2ncc(-c3cc(F)c(F)c(F)c3)c(NC3CCCCCC3)n2)cc(F)c1F` was 83.4% (inactive).

Regarding `COc1cc(CSc2nc3ccc(Cl)cc3c(=O)n2-c2ccccc2)cc(OC)c1OC`, the growth is 88.6% (inactive).

For the molecule `CC(C)/C=N/NC(N)=S`, the growth was 80.8% (inactive). The value for `Nc1nc2c(ncn2C2OC3COP(=O)(O)OC4C(COP(=O)(O)OC2C3O)OC(n2cnc3c(N)ncnc32)C4O)c(=O)[nH]1` (stereo not given) was 110% (inactive); that for `Nc1ccn([C@@H]2O[C@H](COP(=O)(O)O[C@@H]3C[C@H](n4cc(F)c(=O)[nH]c4=O)O[C@@H]3COP(=O)(O)O[C@@H]3C[C@H](n4cc(F)c(=O)[nH]c4=O)O[C@@H]3COP(=O)(O)O[C@@H]3C[C@H](n4cc(F)c(=O)[nH]c4=O)O[C@@H]3COP(=O)(O)O[C@@H]3C[C@H](n4cc(F)c(=O)[nH]c4=O)O[C@@H]3COP(=O)(O)O[C@@H]3C[C@H](n4cc(F)c(=O)[nH]c4=O)O[C@@H]3COP(=O)(O)O[C@@H]3C[C@H](n4cc(F)c(=O)[nH]c4=O)O[C@@H]3COP(=O)(O)O[C@@H]3C[C@H](n4cc(F)c(=O)[nH]c4=O)O[C@@H]3COP(=O)(O)O[C@@H]3C[C@H](n4cc(F)c(=O)[nH]c4=O)O[C@@H]3COP(=O)(O)O[C@@H]3C[C@H](n4cc(F)c(=O)[nH]c4=O)O[C@@H]3COP(=O)(O)O[C@@H]3C[C@H](n4cc(F)c(=O)[nH]c4=O)O[C@@H]3COP(=O)(O)OCCOCCOCCOCCOCCOCCO)[C@H](O)C2O)c(=O)n1` (stereo not given in full) was 30.3% (inactive). As for `CCN(Cc1ccccc1)C1CCN(Cc2cc(Br)ccc2O)CC1`, the growth is 43.9% (inactive). The value for `N#Cc1c(-c2ccccc2)nc(SCC(=O)N2CCOCC2)[nH]c1=O` was 105% (inactive). Consider `O=C(O)CNS(=O)(=O)c1ccc(OCCOc2ccc(S(=O)(=O)NCC(=O)O)cc2)cc1`, for which the growth was 99.9% (inactive). As for `COc1ccc(C2=NNC(c3sc(Cl)nc3Cl)C2)cc1` (stereo not given), the figure is 93.7% (inactive). As to `CCCCCC(=O)N1c2ccccc2NC2=C(C(=O)CC(c3ccc(OC)c(OC)c3)C2)C1c1ccc(C(F)(F)F)cc1` (stereo not given), the growth is 49.5% (inactive). As for `O=C(O)c1cc(C(F)(F)F)cc(C(F)(F)F)c1`, the growth was 103% (inactive). Take `Nc1ccc2c(c1)Cc1cc(N)c(Cl)cc1-2`: the growth was 93.2% (inactive). As for `N#Cc1ccc(-n2cnc(NC(=O)[C@H]3CCN(C#N)C3)c2)cc1`, the figure is 7.35% (active); as for `CN(C)CCCN1c2ccccc2Sc2ccc(C(F)(F)F)cc21`, 19.5% (inactive); as for `CC(C)C[C@H](NC(=O)Cn1ccc2ccccc2c1=O)B(O)O`, 87.6% (inactive). The value for `COc1cc2c3c(cccc3c1)C(=O)N(CCN1CCCC1)C2=O` was 25.9% (inactive); that for `FC(F)(F)c1ccc(-c2cnc(Cl)nc2NCc2cc(C(F)(F)F)cc(C(F)(F)F)c2)cc1` was 10.7% (inactive); that for `COc1ccc(-c2nc(-c3nc4ccc(C)cc4[nH]3)c3ccccn23)cc1` was 42.6% (inactive). The value for `COc1ccc(C(=O)c2sc3nc(-c4cccs4)ccc3c2N)cc1OC` was 59% (inactive).
